In PubChem BioAssay (EPA / NIEHS):
The source made the active and inactive calls. Rule for the calls: active = hit-call score of the fitted dose curve at least 0.9, where 1 is the maximum; inactive = score below 0.9.

read-out: Pro-epidermal growth factor (Homo sapiens) (UniProt P01133); test: LTEA_HepaRG_EGF: Life Technologies and Expression Analysis (LTEA) Assay for Epidermal growth factor (EGF) using HepaRG (AID 2283489); conditions: mRNA level, 48 h; actives raise or lower the signal
Summary of the method: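 HepaRG cells (~100,000/well, 48 h pre-culture) exposed in duplicate for 48 h in serum-free induction medium to 8 half-log concentrations up to 100 uM in 0.5% DMSO. EGF mRNA by qRT-PCR, normalized to ACTB/GAPDH/POLR2A; bidirectional fit versus DMSO.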

SMILES | outcome | AC50
CCOC(=O)CCC(=O)OCC | inactive | 
CCc1c(C(=O)NN2CCCCC2)nn(-c2ccc(Cl)cc2Cl)c1-c1ccc(Br)cc1 | inactive | 
Nc1nc(N)c2nc(CNc3ccc(C(=O)N[C@@H](CCC(=O)O)C(=O)O)cc3)cnc2n1 | inactive | 
CCCCCCCCCCO | inactive | 
CCCCN(CCCC)CCCC | inactive | 
Oc1ccc2ccccc2c1N=Nc1ccccc1 | inactive | 
CCOC(=O)C(C)(C)Oc1ccc(Cl)cc1 | inactive | 
CCCc1cc(=O)[nH]c(=S)[nH]1 | inactive | 
CC1(C)CC(N=C=O)CC(C)(CN=C=O)C1 (stereo not given) | inactive | 
CCOc1ccc2c(c1)C(C)=CC(C)(C)N2 | inactive | 
Cc1cccc([N+](=O)[O-])c1C | inactive | 
O=c1[nH]cc(F)c(=O)[nH]1 | inactive | 
Cc1cc(=O)[nH]c(=S)[nH]1 | inactive | 
C=CCOC(=O)c1ccccc1C(=O)OCC=C | inactive | 
C=CCc1ccc(O)c(OC)c1 | inactive | 
CCCCCCC(=O)OCC | inactive | 
CCNc1cccc(C)c1 | inactive | 
C[C@]12C=CC(=O)C=C1CC[C@@H]1[C@@H]2C(=O)C[C@@]2(C)[C@H]1CC[C@]2(O)C(=O)CO | inactive | 
O=c1c(O)c(-c2ccc(O)c(O)c2)oc2cc(O)cc(O)c12 | inactive | 
COc1ccc2c(c1)c(CC(=O)O)c(C)n2C(=O)c1ccc(Cl)cc1 | inactive | 
COc1ccc(S(=O)(=O)N2C(=O)[C@@](c3ccccc3OC)(N3C[C@H](O)C[C@H]3C(=O)N(C)C)c3cc(Cl)ccc32)c(OC)c1 | inactive | 
CCCCCCCCCCCC(=O)OC | inactive | 
Cc1ccc(C(C)C)c(O)c1 | inactive | 
CCCCCCOCCO | inactive | 
O=C(OCCCCCOC(=O)c1ccccc1)c1ccccc1 |  | 2.17 µM (active)
CNCc1cc(F)ccc1Oc1ccc(Cl)c(Cl)c1 |  | 79.4 µM (active)
COC(=O)c1ccc(O)cc1 | inactive | 
NC(=O)Cn1c(=O)cc(CCN2CCN(c3nccc4sccc34)CC2)c2ccc(F)cc21 | inactive | 

read-out: Early growth response protein 1 (EGR1) transcription factor, EGR1 (gene 1958); test: LTEA_HepaRG_EGR1: Life Technologies and Expression Analysis (LTEA) Assay for Early growth response protein 1 (EGR1) transcription factor using HepaRG (AID 2283490); conditions: mRNA level, 48 h; actives raise or lower the signal
Summary of the method: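 EGR1 expression change in human HepaRG after 48 h chemical exposure, assessed by housekeeping-normalized qRT-PCR; concentration-response up to 100 uM, fitted in both directions against DMSO controls.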

SMILES | AC50 | outcome
CCc1c(C(=O)NN2CCCCC2)nn(-c2ccc(Cl)cc2Cl)c1-c1ccc(Br)cc1 | 12.2 µM (active) | 
Oc1ccc2ccccc2c1N=Nc1ccccc1 | 3.53 µM (active) | 
CCCc1cc(=O)[nH]c(=S)[nH]1 |  | inactive
Cc1cc(=O)[nH]c(=S)[nH]1 |  | inactive
Nc1ccc(S(=O)(=O)c2ccc(N)cc2)cc1 |  | inactive
C=CCc1ccc(O)c(OC)c1 |  | inactive
C[C@]12C=CC(=O)C=C1CC[C@@H]1[C@@H]2C(=O)C[C@@]2(C)[C@H]1CC[C@]2(O)C(=O)CO |  | inactive
O=c1c(O)c(-c2ccc(O)c(O)c2)oc2cc(O)cc(O)c12 |  | inactive
COc1ccc2c(c1)c(CC(=O)O)c(C)n2C(=O)c1ccc(Cl)cc1 |  | inactive
Cc1ccc(C(C)C)c(O)c1 |  | inactive
CCCCCCOCCO |  | inactive
NC(=O)Cn1c(=O)cc(CCN2CCN(c3nccc4sccc34)CC2)c2ccc(F)cc21 |  | inactive
